Assay outcomes: PubChem, several laboratories
CHT inh: inhibits the human high affinity choline transporter; Q9GZV3; CHT-expressing cells, membrane potential dye, choline response; stronger effect = lower value; B-score at 10 µM; 310,000 compounds, 0.86% hits;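 active means B-score over 3 SD under the library average, and starting fluorescence ratio not unusually high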;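 further: choline stimulus applied at its EC90 after an EC20 pre-addition; B-score computed on integrated fluorescence ratio after choline addition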
PREPL inhibitor: inhibits the human prolyl oligopeptidase-like enzyme; Q4J6C6; recombinant PREPL, fluorescence polarization activity-based probe; inhibition, % at 5.96 µM; 320,000 compounds, 0.68% hits; AID 2751; in the data active means inhibition above about 43%;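 further: 0% = enzyme with DMSO and 100% = wells lacking enzyme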
AI-2 QS modul: modulates the Vibrio harveyi AI-2 quorum sensing system; Vibrio harveyi JMH597 AI-2 luminescence/OD600 ratio, 9 h; stronger effect = lower value; strain lacks LuxN and CqsS sensors; 0 = neutral-control median; activity change, % at 7.5 µM; 300,000 compounds, 0.4% hits; in the data active means activity change below about -75%, passing the limit was not always enough; inconclusive means no clear call, values can overlap the other calls;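 further: luminescence divided by OD600 gain over 9 h not by final OD600 alone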
ALR H2O2 inh: blocks human ALR sulfhydryl oxidase activity; purified ALR, DTT oxidation, H2O2 HRP-luminol luminescence; 290,000 compounds, 3.8% hits; P55789; AID 485317; inhibition, % (concentration not given with the values);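 active means mean replicate inhibition above about 79%, with every replicate also reaching it, limit read from the data; inconclusive means only one of the two criteria met; inactive means mean below limit and not every replicate reaching it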
CHT allo act: allosteric activators of human choline transporter CHT. B-score at 10 µM. AID 488977. CHT-expressing cells, membrane potential dye, choline EC20; stronger effect = higher value; LV-AA mutant CHT in HEK293 cells. 310,000 compounds, 0.49% hits;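 active means initial fluorescence not abnormally high and integrated response B-score, plate-corrected, over 3 SD above library mean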
Numbers without * were called inactive; i = inactive; ? = inconclusive; nt = no result shown. An excerpt weighted towards active compounds, which were near 5% of everything screened.

SMILES	CHT inh	PREPL inhibitor	AI-2 QS modul	ALR H2O2 inh	CHT allo act
O=C1CCCC(=NNC(=O)c2cc3ccccc3cc2O)C1	nt	15	nt	nt	nt
O=C(OC1CCOC1=O)c1cc(-c2cccs2)nc2ccccc12 (centres undefined)	i	-3	28	2	i
COc1ccc(-c2sc(NC(C)=O)nc2-c2ccccc2)cc1	i	37	-15	-9	i
CCCn1c(SCC(=O)Nc2ccc(Cl)cc2F)nc(O)cc1=O	nt	18	nt	99*	nt
NS(=O)(=O)c1ccc(NC(=S)Nc2ccc(F)c(F)c2)cc1	i	-7	0	12	i
CC(C)n1c(NCc2cccs2)nc2ccccc21	i	5	16	98*	i
CCOC(=O)c1cc(-c2ccccc2)nc2nc(N3CCCCC3)sc12	i	2	25	2	i
CCn1c(SCC(=O)c2ccccc2)nc2c(c1=O)SC(C)C2 (centres undefined)	i	34	15	99*	i
COc1ccc(S(=O)(=O)N(CCc2ccccc2)CC(=O)N2CCOCC2)cc1	i	-10	10	99*	i
CN(C)c1ccc(Nc2nc(-c3cccnc3)cs2)cc1	i	39	13	95*	i
Cc1cc(Nc2ccccc2)cc(=O)n1C	i	25	14	3	i
CCC(CO)Oc1cc(NCc2cccnc2)c2ncn(C(C)C)c2c1 (centres undefined)	nt	21	nt	50	nt
CCCCC(=O)NNC(=S)NC(=O)c1cccc([N+](=O)[O-])c1	i	5	45	98*	i
O=c1[nH]c(=O)n([C@H]2C[C@H](O)[C@@H](CO)O2)cc1Br	nt	4	nt	0	nt
COCCCNC(=O)CSc1nc2cc(S(=O)(=O)N3CCCCC3)ccc2o1	i	16	29	-4	i
COC(=O)C1=C(C(=O)OC)[C@@H]2N(C)c3ccccc3[C@@]23C[C@@H](CO)N(C(=O)C2CCC2)C3=N1	i	-1	14	nt	i
CCOC(=O)C1(CC2CCCCO2)CCN(C(=O)Nc2ccccc2)CC1 (centres undefined)	i	-7	0	-22	i
COC(=O)CSc1nc(-c2ccccc2)cc(-c2ccco2)c1C#N	i	-4	36	95*	i
C/C(=N\Nc1cc(C(F)(F)F)ccc1Cl)c1ccncc1	i	9	24	0	i
CC(C(=O)NC1CCCC1)N(C(=O)c1snc(C(N)=O)c1N)c1ccc2c(c1)OCCO2 (centres undefined)	i	8	2	96*	i
O=c1cc2[nH]c3ccccc3c(=O)n2nc1-c1ccccc1	i	-1	13	72	i
COc1ccc(-n2cc(CNCCc3cnc[nH]3)c(-c3cccc(F)c3)n2)cc1	i	1	10	1	i
CCCCN(C(=O)c1cc2ccccc2o1)c1c(N)n(CCCC)c(=O)[nH]c1=O	nt	-4	nt	2	nt
COc1ccccc1N1C(=N)S/C(=C\c2ccc(-c3ccccc3C(=O)O)o2)C1=O	i	16	8	98*	i
CC(=O)NC(=S)NNC(=O)C(c1ccccc1)c1ccccc1	i	1	-87*	26	i
SMILES	CHT inh	PREPL inhibitor	AI-2 QS modul	ALR H2O2 inh	CHT allo act
Cn1c(SCC(=O)c2ccccc2)nnc1-c1cccc(N)c1	i	13	8	17	i
COCCN=c1scc(-c2ccco2)n1/N=C/c1ccc(O)c(O)c1O	i	24	nt	99*	i
COc1ccc(CSc2nnc3[nH]c(=O)cc(N)n23)cc1	i	5	-80*	-4	i
CN(C)c1ccc(/C=N/Nc2ccc(-n3ccnc3)nn2)cc1	i	20	10	94*	i
CSc1ncnc2c1ccn2CC(=O)Nc1ccc(C)c(C)c1	nt	2	nt	1	nt
CC12CCC(C(=O)NNc3ccccc3)(C(=O)C1=O)C2(C)C (centres undefined)	i	-4	24	98*	i
O=C(c1cccnc1)N1CCCC(Nc2ccc(F)cc2)C1 (centres undefined)	i	6	7	53	i
CC1(C)Cc2ccccc2-c2nnc(SCC(=O)N3CCN(c4ccccc4)CC3)n21	i	5	5	97*	i
CC(=O)[C@@]1(O)CC[C@H]2[C@@H]3CCC4=CC(=O)CC[C@]4(C)[C@H]3[C@@H](O)C[C@@]21C	-6.6*	-6	26	-9	i
O=C1c2ccccc2C(=O)N1/N=C/c1ccc(O)c(O)c1O	nt	nt	32	nt	nt
